PubChem BioAssay AID1159580 (chemical genetic matrix, 2015)
Among all 5,500 compounds or so, about 2,000 (36%) were called active. Another 18% or so got no clear call; they are omitted. Rule as the data show it: active = normalized growth mostly below about 0.91 (no sharp cut-off); inconclusive = no clear call, values can overlap the other calls; inactive = mostly above about 0.92. This is one part of the list.

Assay: chemical genetic growth profiling, strain panel (AID 1159580);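 also: tested at 20 µM; growth read once vehicle control cultures reached saturation at 30 °C; 1 = growth at the plate median or of vehicle wells; lower values mean less growth of the strain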
Settings: S. cerevisiae deletion strains, growth OD

Measured: normalized growth

CC1CCN(CC[C@H]2CCCN2S(=O)(=O)c2cccc(O)c2)CC1
inactive: locus YAL040C, strain CLN3, stronger effect = lower value 0.99 | locus YCL061C, strain MRC1 (second series), stronger effect = lower value 1 | locus YDR363W, strain ESC2, stronger effect = lower value 0.986 | locus YER002W, strain NOP16, stronger effect = lower value 0.989 | locus YGR078C, strain PAC10, stronger effect = lower value 1.02 | locus YMR263W, strain SAP30, stronger effect = lower value 1 | locus YMR307W, strain GAS1, stronger effect = lower value 1.03 | locus YNL128W, strain TEP1, stronger effect = lower value 1.01 | locus YNL175C, strain NOP13, stronger effect = lower value 1.01 | locus YNL197C, strain WHI3, stronger effect = lower value 1.01 | locus YNL224C, strain SQS1, stronger effect = lower value 1 | locus YNL322C, strain KRE1, stronger effect = lower value 0.984 | locus YOR083W, strain WHI5 (second series), stronger effect = lower value 1.03
